Results: paper PMC11006913

Key:
Assay in all cases: PBM; 200 nM protein, PBS
Conditions in all cases: dsDNA, one strand shown
[1] = biological target: HESX1 (Homo sapiens, UniProt Q9UBX0 95-180, R165K)
[2] = biological target: SHOX (Homo sapiens, UniProt O15266 103-189)
[3] = biological target: ALX4 (Homo sapiens, UniProt Q9H161 200-286)
[4] = biological target: ALX4 (Homo sapiens, UniProt Q9H161 200-286, Q225E)
[5] = biological target: HESX1 (Homo sapiens, UniProt Q9UBX0 95-180)
[6] = biological target: ALX1 (Homo sapiens, UniProt Q15699 118-204, L144V)
[7] = biological target: ALX3 (Homo sapiens, UniProt O95076 139-225, N203Q)
[8] = biological target: SHOX (Homo sapiens, UniProt O15266 103-189, R173C)
[9] = biological target: ALX1 (Homo sapiens, UniProt Q15699 118-204, L144R)
[10] = biological target: ALX3 (Homo sapiens, UniProt O95076 139-225)
[11] = biological target: PROP1 (Homo sapiens, UniProt O75360 56-141)
[12] = biological target: HESX1 (Homo sapiens, UniProt Q9UBX0 95-180, R109Q)
[13] = biological target: PROP1 (Homo sapiens, UniProt O75360 56-141, R99H)
[14] = biological target: ALX3 (Homo sapiens, UniProt O95076 139-225, L168Q)
[15] = biological target: HESX1 (Homo sapiens, UniProt Q9UBX0 95-180, P111T)
[16] = biological target: ALX3 (Homo sapiens, UniProt O95076 139-225, L168V)
[17] = biological target: PROP1 (Homo sapiens, UniProt O75360 56-141, F88S)
[18] = biological target: HESX1 (Homo sapiens, UniProt Q9UBX0 95-180, F115L)
[19] = biological target: ALX1 (Homo sapiens, UniProt Q15699 118-204)
[20] = biological target: ALX3 (Homo sapiens, UniProt O95076 139-225, N203S)
Chain of ALX3 (Homo sapiens, UniProt O95076 139-225, N203S) (O95076 139-225 N203S): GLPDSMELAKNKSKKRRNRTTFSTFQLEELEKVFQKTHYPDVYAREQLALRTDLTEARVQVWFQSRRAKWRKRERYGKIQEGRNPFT

Chain of SHOX (Homo sapiens, UniProt O15266 103-189, R173C) (O15266 103-189 R173C): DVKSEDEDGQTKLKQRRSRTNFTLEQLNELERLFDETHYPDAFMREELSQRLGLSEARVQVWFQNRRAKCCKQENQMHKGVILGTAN
Chain of ALX1 (Homo sapiens, UniProt Q15699 118-204, L144R) (Q15699 118-204 L144R): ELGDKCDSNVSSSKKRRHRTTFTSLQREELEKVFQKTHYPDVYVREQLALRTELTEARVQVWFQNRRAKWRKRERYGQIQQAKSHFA
Chain of PROP1 (Homo sapiens, UniProt O75360 56-141) (O75360 56-141): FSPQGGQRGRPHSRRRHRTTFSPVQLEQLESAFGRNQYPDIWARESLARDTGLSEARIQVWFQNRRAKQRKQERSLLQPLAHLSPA
Chain of SHOX (Homo sapiens, UniProt O15266 103-189) (O15266 103-189): as the sequence (O15266 103-189 R173C) above, with C71R counted along it
Chain of PROP1 (Homo sapiens, UniProt O75360 56-141, F88S) (O75360 56-141 F88S): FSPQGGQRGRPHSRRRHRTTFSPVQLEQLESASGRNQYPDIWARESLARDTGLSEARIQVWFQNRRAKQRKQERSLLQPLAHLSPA
Chain of HESX1 (Homo sapiens, UniProt Q9UBX0 95-180, R165K) (Q9UBX0 95-180 R165K): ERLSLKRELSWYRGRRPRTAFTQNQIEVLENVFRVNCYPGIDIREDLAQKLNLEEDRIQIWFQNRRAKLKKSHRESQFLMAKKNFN
Chain of ALX3 (Homo sapiens, UniProt O95076 139-225, L168Q) (O95076 139-225 L168Q): as the sequence (O95076 139-225 N203S) above, with L30Q, S65N counted along it
Chain of HESX1 (Homo sapiens, UniProt Q9UBX0 95-180, P111T) (Q9UBX0 95-180 P111T): as the sequence (Q9UBX0 95-180 R165K) above, with P17T, K71R counted along it
Chain of ALX3 (Homo sapiens, UniProt O95076 139-225, N203Q) (O95076 139-225 N203Q): as the sequence (O95076 139-225 N203S) above, with S65Q counted along it
Chain of ALX3 (Homo sapiens, UniProt O95076 139-225, L168V) (O95076 139-225 L168V): as the sequence (O95076 139-225 N203S) above, with L30V, S65N counted along it
Chain of HESX1 (Homo sapiens, UniProt Q9UBX0 95-180, R109Q) (Q9UBX0 95-180 R109Q): as the sequence (Q9UBX0 95-180 R165K) above, with R15Q, K71R counted along it
Chain of HESX1 (Homo sapiens, UniProt Q9UBX0 95-180) (Q9UBX0 95-180): as the sequence (Q9UBX0 95-180 R165K) above, with K71R counted along it
Chain of ALX4 (Homo sapiens, UniProt Q9H161 200-286, Q225E) (Q9H161 200-286 Q225E): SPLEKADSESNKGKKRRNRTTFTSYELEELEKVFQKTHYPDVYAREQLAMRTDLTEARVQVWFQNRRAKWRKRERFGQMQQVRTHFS
Chain of HESX1 (Homo sapiens, UniProt Q9UBX0 95-180, F115L) (Q9UBX0 95-180 F115L): as the sequence (Q9UBX0 95-180 R165K) above, with F21L, K71R counted along it
Chain of ALX3 (Homo sapiens, UniProt O95076 139-225) (O95076 139-225): as the sequence (O95076 139-225 N203S) above, with S65N counted along it
Chain of ALX1 (Homo sapiens, UniProt Q15699 118-204, L144V) (Q15699 118-204 L144V): as the sequence (Q15699 118-204 L144R) above, with R27V counted along it
Chain of ALX4 (Homo sapiens, UniProt Q9H161 200-286) (Q9H161 200-286): as the sequence (Q9H161 200-286 Q225E) above, with E26Q counted along it
Chain of PROP1 (Homo sapiens, UniProt O75360 56-141, R99H) (O75360 56-141 R99H): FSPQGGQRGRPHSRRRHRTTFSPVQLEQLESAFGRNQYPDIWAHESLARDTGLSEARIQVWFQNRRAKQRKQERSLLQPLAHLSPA
Chain of ALX1 (Homo sapiens, UniProt Q15699 118-204) (Q15699 118-204): as the sequence (Q15699 118-204 L144R) above, with R27L counted along it

In the case of AGTAATTA, the binding signal [1] is reported as 13 upbm affinity estimate (log intensity, higher = more binding, comparable within an allelic series), the binding signal [2] is reported as 12.7 upbm affinity estimate (log intensity, higher = more binding, comparable within an allelic series) and the binding signal [3] is reported as 14.3 upbm affinity estimate (log intensity, higher = more binding, comparable within an allelic series). For the same sequence, the binding signal [4] was 13.8 upbm affinity estimate (log intensity, higher = more binding, comparable within an allelic series), the binding signal [5] was 13.1 upbm affinity estimate (log intensity, higher = more binding, comparable within an allelic series) and the binding signal [6] was 12.2 upbm affinity estimate (log intensity, higher = more binding, comparable within an allelic series). For the same sequence, the binding signal [7] was 8.6 upbm affinity estimate (log intensity, higher = more binding, comparable within an allelic series), the binding signal [8] was 10 upbm affinity estimate (log intensity, higher = more binding, comparable within an allelic series) and the binding signal [9] was 11.8 upbm affinity estimate (log intensity, higher = more binding, comparable within an allelic series). For the same sequence, the binding signal [10] was 12.8 upbm affinity estimate (log intensity, higher = more binding, comparable within an allelic series), the binding signal [11] was 11.9 upbm affinity estimate (log intensity, higher = more binding, comparable within an allelic series) and the binding signal [12] was 9.52 upbm affinity estimate (log intensity, higher = more binding, comparable within an allelic series). For the same sequence, the binding signal [13] was 11.9 upbm affinity estimate (log intensity, higher = more binding, comparable within an allelic series), the binding signal [14] was 11 upbm affinity estimate (log intensity, higher = more binding, comparable within an allelic series) and the binding signal [15] was 11.6 upbm affinity estimate (log intensity, higher = more binding, comparable within an allelic series). The binding signal [16] was 10.6 upbm affinity estimate (log intensity, higher = more binding, comparable within an allelic series), the binding signal [17] was 7.94 upbm affinity estimate (log intensity, higher = more binding, comparable within an allelic series) and the binding signal [18] was 8.09 upbm affinity estimate (log intensity, higher = more binding, comparable within an allelic series). For the same sequence, the binding signal [19] was 12.7 upbm affinity estimate (log intensity, higher = more binding, comparable within an allelic series) and the binding signal [20] was 8.73 upbm affinity estimate (log intensity, higher = more binding, comparable within an allelic series).
For GTAATTAA, the binding signal [1] was 13.2 upbm affinity estimate (log intensity, higher = more binding, comparable within an allelic series), the binding signal [2] was 12.8 upbm affinity estimate (log intensity, higher = more binding, comparable within an allelic series) and the binding signal [3] was 14.4 upbm affinity estimate (log intensity, higher = more binding, comparable within an allelic series). For the same sequence, the binding signal [4] was 14 upbm affinity estimate (log intensity, higher = more binding, comparable within an allelic series), the binding signal [5] was 13.3 upbm affinity estimate (log intensity, higher = more binding, comparable within an allelic series) and the binding signal [6] was 12.2 upbm affinity estimate (log intensity, higher = more binding, comparable within an allelic series). For the same sequence, the binding signal [7] was 8.59 upbm affinity estimate (log intensity, higher = more binding, comparable within an allelic series), the binding signal [8] was 10.3 upbm affinity estimate (log intensity, higher = more binding, comparable within an allelic series) and the binding signal [9] was 11.8 upbm affinity estimate (log intensity, higher = more binding, comparable within an allelic series). For the same sequence, the binding signal [10] was 12.9 upbm affinity estimate (log intensity, higher = more binding, comparable within an allelic series), the binding signal [11] was 11.9 upbm affinity estimate (log intensity, higher = more binding, comparable within an allelic series) and the binding signal [12] was 9.89 upbm affinity estimate (log intensity, higher = more binding, comparable within an allelic series). For the same sequence, the binding signal [13] was 11.8 upbm affinity estimate (log intensity, higher = more binding, comparable within an allelic series), the binding signal [14] was 11.2 upbm affinity estimate (log intensity, higher = more binding, comparable within an allelic series) and the binding signal [15] was 11.8 upbm affinity estimate (log intensity, higher = more binding, comparable within an allelic series). The binding signal [16] was 10.8 upbm affinity estimate (log intensity, higher = more binding, comparable within an allelic series), the binding signal [17] was 7.99 upbm affinity estimate (log intensity, higher = more binding, comparable within an allelic series) and the binding signal [18] was 8.12 upbm affinity estimate (log intensity, higher = more binding, comparable within an allelic series). The binding signal [19] was 12.9 upbm affinity estimate (log intensity, higher = more binding, comparable within an allelic series) and the binding signal [20] was 8.7 upbm affinity estimate (log intensity, higher = more binding, comparable within an allelic series).
